# Results: the supplement of paper PMC9694430
# What was measured:
# Test in all cases: thermal shift delta Tm vs DMSO control; higher = stronger stabilization (binding)
# Conditions in all cases: 12.5 µM; protein concentration 2 µM
# LOC_OS01G57100-cb003 = system: LOC_OS01G57100-cb003
# How it was run: (§1)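 Rice kinase domain constructs, made in E. coli and purified, were placed in 96-well plates at 2 μM in 19.5 μl of 100 mM potassium phosphate pH 7.5, 150 mM NaCl, 10% glycerol and 5 × SYPRO Orange, with compound in DMSO. A temperature ramp from 25°C to 95°C at 0.05°C/s was used for differential scanning fluorimetry. The melting temperature shift is a triplicate mean compared with DMSO-only protein, derived from Boltzmann fits.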
# LOC_OS01G60330-cb001 = system: LOC_OS01G60330-cb001
# How it was run: as §1
# LOC_OS01G60700-cb002 = system: LOC_OS01G60700-cb002
# How it was run: as §1
# LOC_OS01G63280-cb003 = system: LOC_OS01G63280-cb003
# How it was run: as §1
# LOC_OS01G67340-cb003 = system: LOC_OS01G67340-cb003
# How it was run: as §1
# LOC_OS01G70970-cb002 = system: LOC_OS01G70970-cb002
# How it was run: as §1
# LOC_OS02G07810-cb001 = system: LOC_OS02G07810-cb001
# How it was run: as §1
# LOC_OS02G08530-cb003 = system: LOC_OS02G08530-cb003
# How it was run: as §1
# LOC_OS02G14120-cb001 = system: LOC_OS02G14120-cb001
# How it was run: as §1
# LOC_OS02G17970-cb001 = system: LOC_OS02G17970-cb001
# How it was run: as §1
# LOC_OS02G45750-cb003 = system: LOC_OS02G45750-cb003
# How it was run: as §1
# LOC_OS02G54510-cb004 = system: LOC_OS02G54510-cb004
# How it was run: as §1
# LOC_OS03G04050-cb001 = system: LOC_OS03G04050-cb001
# How it was run: as §1
# LOC_OS03G12390-cb001 = system: LOC_OS03G12390-cb001
# How it was run: as §1
# LOC_OS03G27990-cb004 = system: LOC_OS03G27990-cb004
# How it was run: as §1
# LOC_OS03G50450-cb001 = system: LOC_OS03G50450-cb001
# How it was run: as §1
# LOC_OS03G50810-cb003 = system: LOC_OS03G50810-cb003
# How it was run: as §1
# LOC_OS04G35114-cb001 = system: LOC_OS04G35114-cb001
# How it was run: as §1
# LOC_OS04G38480-cb003 = system: T1, LOC_OS04G38480-cb003
# T1 sequence (whole entry): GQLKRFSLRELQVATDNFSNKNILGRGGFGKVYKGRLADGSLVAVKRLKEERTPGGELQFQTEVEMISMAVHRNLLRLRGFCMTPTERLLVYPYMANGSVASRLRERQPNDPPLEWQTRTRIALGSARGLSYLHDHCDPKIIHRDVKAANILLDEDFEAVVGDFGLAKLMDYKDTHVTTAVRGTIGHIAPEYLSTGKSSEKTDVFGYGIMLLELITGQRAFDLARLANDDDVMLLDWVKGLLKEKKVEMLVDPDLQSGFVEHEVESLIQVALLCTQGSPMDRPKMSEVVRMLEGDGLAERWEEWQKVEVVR
# How it was run: as §1
# LOC_OS04G41100-cb001 = system: T2, LOC_OS04G41100-cb001
# T2 sequence (whole entry): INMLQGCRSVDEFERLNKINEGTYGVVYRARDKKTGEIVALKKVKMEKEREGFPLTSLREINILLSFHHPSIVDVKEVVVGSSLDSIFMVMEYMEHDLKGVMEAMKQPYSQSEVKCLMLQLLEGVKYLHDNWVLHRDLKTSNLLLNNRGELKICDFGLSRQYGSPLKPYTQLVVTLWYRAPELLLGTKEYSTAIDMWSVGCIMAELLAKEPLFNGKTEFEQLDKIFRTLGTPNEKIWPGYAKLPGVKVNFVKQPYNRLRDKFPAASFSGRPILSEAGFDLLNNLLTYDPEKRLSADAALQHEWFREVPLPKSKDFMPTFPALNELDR
# How it was run: as §1
# 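Note: purified Escherichia coli-expressed rice kinase domain construct.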
SMILES,thermal shift delta Tm (LOC_OS01G57100-cb003) [°C],thermal shift delta Tm (LOC_OS01G60330-cb001) [°C],thermal shift delta Tm (LOC_OS01G60700-cb002) [°C],thermal shift delta Tm (LOC_OS01G63280-cb003) [°C],thermal shift delta Tm (LOC_OS01G67340-cb003) [°C],thermal shift delta Tm (LOC_OS01G70970-cb002) [°C],thermal shift delta Tm (LOC_OS02G07810-cb001) [°C],thermal shift delta Tm (LOC_OS02G08530-cb003) [°C],thermal shift delta Tm (LOC_OS02G14120-cb001) [°C],thermal shift delta Tm (LOC_OS02G17970-cb001) [°C],thermal shift delta Tm (LOC_OS02G45750-cb003) [°C],thermal shift delta Tm (LOC_OS02G54510-cb004) [°C],thermal shift delta Tm (LOC_OS03G04050-cb001) [°C],thermal shift delta Tm (LOC_OS03G12390-cb001) [°C],thermal shift delta Tm (LOC_OS03G27990-cb004) [°C],thermal shift delta Tm (LOC_OS03G50450-cb001) [°C],thermal shift delta Tm (LOC_OS03G50810-cb003) [°C],thermal shift delta Tm (LOC_OS04G35114-cb001) [°C],thermal shift delta Tm (LOC_OS04G38480-cb003) [°C],thermal shift delta Tm (LOC_OS04G41100-cb001) [°C]
C[C@@H](Oc1cc(-c2cnn(C3CCNCC3)c2)cnc1N)c1c(Cl)ccc(F)c1Cl,2.74,1.69,0.88,0.44,1.69,1.7,0.08,0.54,10.6,0.54,5.46,0.63,0.35,1.31,0.48,0.08,2.49,5.73,3.79,0.57
CN1CCC(Nc2nc(Nc3ccc(Oc4ccccc4)cc3)c3c(=O)[nH]cc(Br)c3n2)CC1,1.9,3.13,1.69,0.86,1.7,3.58,0.79,3.25,3.98,0.52,6.91,0.98,0.8,2.05,1.75,1.67,2.6,4.37,2.13,0.75
CN1CCN(c2ccc(Nc3cc(-c4cccc(-n5ccc6cc(C7CC7)cc(F)c6c5=O)c4CO)cn(C)c3=O)nc2)CC1,0.99,0.83,1.11,0.24,-0.1,1.04,0.37,1.24,0.2,0.75,0.34,-0.3,0.53,-0.21,0.57,0.67,0.5,0.26,1.08,0.45
COc1cc(N2CCN(C)CC2)ccc1Nc1ncc2c(n1)N(C)c1ccccc1C(=O)N2,0.71,0.79,1.11,0.14,0.39,0.32,0.41,0.62,2.52,0.53,0.85,0.32,0.17,0.62,0.11,-0.01,0.23,0.35,1.14,0.17
O=S(=O)(c1cccc2c(I)cccc12)N1CCCNCC1,0.91,-0.01,0,0.2,0,0.35,0.33,0.35,0.9,0.24,0.53,-0.05,0.42,0.16,0.1,0.19,0.19,0.11,2.17,0.44
Cc1nc(Nc2cnn(C3CCNCC3)c2)nc2c1N(C)C(=O)c1cc3ccccc3cc1N2C,0.83,1.06,0.29,0.05,1.06,0.51,0.09,1.07,1.04,-0.03,2.86,-0.12,0.18,1.89,0.13,0.69,0.96,1.48,1.64,0.38
FC(F)(F)c1ccc(/C=C/c2nc(COc3ccc(CCCCn4ccnn4)cc3)co2)cc1 [Mubritinib (TAK 165)],0.83,0.99,0.41,0.22,-0.98,0.3,0.23,0.63,0.38,0.37,0.54,0.1,0.37,0,0.51,0.76,0.3,0.27,0.25,0.36
CCN1/C(=C/C(C)=O)Sc2ccc(OC)cc21,1.85,1.16,0.54,0.05,0.66,0.38,0.47,0.41,0.43,0.27,0.78,0.02,0.22,0.14,0.03,0.66,0.32,0.67,0.6,0.55
CN(C)CCCn1cc(C2=C(c3c[nH]c4ccccc34)C(=O)NC2=O)c2ccccc21,0.59,1.19,0.85,0.38,0.56,0.73,0.35,0.74,0.09,0.48,0.99,0.36,0.65,0.12,0.5,1.02,0.83,1.37,-0.32,0.65
O=C(O)c1ccc(-c2c[nH]c3ncc(-c4ccccc4)cc23)cc1C1CCCC1,1.09,-0.77,-3.79,2.57,4.86,6.62,0.4,4.81,10.7,-1.49,1.28,0.31,0.69,0.39,0.6,1.12,0.8,2.01,4.2,0.44
CCCNC(=O)Nc1ccc(Oc2ncnc3cc(OC)c(OC)cc23)cc1Cl,0.3,0.97,-0.2,0.14,-0.13,-0.25,0.93,1.15,-0.1,0.04,-0.23,-0.21,-0.21,0.74,-0.33,-0.08,0.49,0.48,-0.17,-0.34
Cn1cc(-c2ccc(F)c(C(F)(F)F)c2)nc1C1CCN(c2ncnc3[nH]ncc23)CC1,0.5,1.11,0.96,-0.11,0.07,0.57,0.34,0.53,0.5,0.85,0.33,0.45,0.47,-0.18,0.44,0.81,0.37,0.97,0.91,0.15
